Assay results from the supplement of paper PMC10849652.
The full data set covers some 7,900 targets. This sample favours those with a hit. About 0.6% of all pairs of compound and target were hits.

What was measured:
Experiment in all cases: log2 fold change, soluble protein after heating vs DMSO (PISA); higher = thermal stabilisation; K562 cells, 10 uM, 30 min; active = over 0.2 and 3.5 SD of the protein, either way, in both replicates (recomputed)
[1] = compound: C#Cc1cccc(Nc2ncnc3cc(OCCOC)c(OCCOC)cc23)c1 [erlotinib]
Summary of the method: (§1)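 Thermal stability values are relative to control samples and come from duplicates. They are expressed as log2 fold changes. For measurement, K562 cells (2×10^6 cells/mL) received 10 μM compound for 30 min, and aliquots were heated for 3 min over 48°C-58°C, pooled, and extracted at 4°C in PBS with 0.5% NP-40. Soluble protein, the supernatant after 21,000xg for 90 min, was quantified by TMTpro 16plex LC-MS/MS with equalised channel sums.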

[2] = compound: C/C(=N\NC(=O)C1=CC(=CC=C1)S(=O)(=O)N2CCOCC2)/C3=C(C=CC(=C3)Cl)O
Summary of the method: as §1

[3] = compound: C1=CC(=C(C=C1Cl)C2=NC3=NC=CN=C3C(=N2)NC4=CC=NC=C4)F
Summary of the method: as §1

[4] = compound: C1=CC(=CC=C1C2=NC3=C(N2)C=C(C=C3)C(=O)N)OC4=CC=C(C=C4)Cl
Summary of the method: as §1

[5] = compound: C1=CC2=C(C=CC(=C2)/C=C\3/C(=O)NC(=NCC4=CC=CS4)S3)N=C1
Summary of the method: as §1

[6] = compound: C1=CC2=NC=CN=C2C=C1/C=C/3\C(=O)NC(=O)S3
Summary of the method: as §1

[7] = compound: C1=CC=C(C=C1)C2=NC(=C(N2)C3=CC=NC=C3)C4=CC(=C(C=C4)Cl)O
Summary of the method: as §1

[8] = compound: C1=CC=C2C(=C1)C3=NNC4=CC=CC(=C43)C2=O
Summary of the method: as §1

[9] = compound: C1CCN(C1)C(=O)NC2=CC=CC(=C2)NC3=NC=C(C(=N3)NCCC4=CN=CN4)Br
Summary of the method: as §1

[10] = compound: C1CN(CCC1(CC2=CC=C(C=C2)Cl)N)C3=NC=NC4=C3C=CN4
Summary of the method: as §1

Measured: log2 fold change

CASC3 (UniProt O15234)
UniProt O15234, sequence (O15234 whole entry, looked up): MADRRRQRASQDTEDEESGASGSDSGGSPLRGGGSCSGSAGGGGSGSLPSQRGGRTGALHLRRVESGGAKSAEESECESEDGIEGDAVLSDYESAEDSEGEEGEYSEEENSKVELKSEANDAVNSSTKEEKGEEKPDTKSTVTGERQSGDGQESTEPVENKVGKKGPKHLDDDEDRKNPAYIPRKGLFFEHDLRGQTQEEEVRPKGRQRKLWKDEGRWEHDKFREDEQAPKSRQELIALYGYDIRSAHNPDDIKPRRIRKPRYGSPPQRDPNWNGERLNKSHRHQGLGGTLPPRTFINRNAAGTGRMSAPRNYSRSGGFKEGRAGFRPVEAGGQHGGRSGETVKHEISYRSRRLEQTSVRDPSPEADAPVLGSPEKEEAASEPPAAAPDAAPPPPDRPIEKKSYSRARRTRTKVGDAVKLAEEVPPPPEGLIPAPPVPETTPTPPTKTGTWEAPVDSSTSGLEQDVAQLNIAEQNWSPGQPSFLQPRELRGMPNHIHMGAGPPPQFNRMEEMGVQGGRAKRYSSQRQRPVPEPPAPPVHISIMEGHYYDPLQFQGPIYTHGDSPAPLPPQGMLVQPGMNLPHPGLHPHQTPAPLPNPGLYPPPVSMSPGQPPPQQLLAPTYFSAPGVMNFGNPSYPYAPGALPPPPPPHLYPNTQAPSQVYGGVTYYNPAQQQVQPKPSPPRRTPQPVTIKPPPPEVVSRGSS
inactive: [1] -0.084 | [2] -0.166 | [3] -0.066 | [4] 0.068 | [5] 0 | [6] -0.047 | [7] 0.023 | [8] -0.29 | [9] 0.089 | [10] 0.022

CD81 (UniProt P60033)
inactive: [1] -0.065 | [2] 0.033 | [3] 0.059 | [4] 0.039 | [5] -0.065 | [6] 0.059 | [7] 0.013 | [8] -0.043 | [9] 0.098 | [10] 0.206

C4A (UniProt P0C0L4)
UniProt P0C0L4, sequence (P0C0L4 whole entry, looked up): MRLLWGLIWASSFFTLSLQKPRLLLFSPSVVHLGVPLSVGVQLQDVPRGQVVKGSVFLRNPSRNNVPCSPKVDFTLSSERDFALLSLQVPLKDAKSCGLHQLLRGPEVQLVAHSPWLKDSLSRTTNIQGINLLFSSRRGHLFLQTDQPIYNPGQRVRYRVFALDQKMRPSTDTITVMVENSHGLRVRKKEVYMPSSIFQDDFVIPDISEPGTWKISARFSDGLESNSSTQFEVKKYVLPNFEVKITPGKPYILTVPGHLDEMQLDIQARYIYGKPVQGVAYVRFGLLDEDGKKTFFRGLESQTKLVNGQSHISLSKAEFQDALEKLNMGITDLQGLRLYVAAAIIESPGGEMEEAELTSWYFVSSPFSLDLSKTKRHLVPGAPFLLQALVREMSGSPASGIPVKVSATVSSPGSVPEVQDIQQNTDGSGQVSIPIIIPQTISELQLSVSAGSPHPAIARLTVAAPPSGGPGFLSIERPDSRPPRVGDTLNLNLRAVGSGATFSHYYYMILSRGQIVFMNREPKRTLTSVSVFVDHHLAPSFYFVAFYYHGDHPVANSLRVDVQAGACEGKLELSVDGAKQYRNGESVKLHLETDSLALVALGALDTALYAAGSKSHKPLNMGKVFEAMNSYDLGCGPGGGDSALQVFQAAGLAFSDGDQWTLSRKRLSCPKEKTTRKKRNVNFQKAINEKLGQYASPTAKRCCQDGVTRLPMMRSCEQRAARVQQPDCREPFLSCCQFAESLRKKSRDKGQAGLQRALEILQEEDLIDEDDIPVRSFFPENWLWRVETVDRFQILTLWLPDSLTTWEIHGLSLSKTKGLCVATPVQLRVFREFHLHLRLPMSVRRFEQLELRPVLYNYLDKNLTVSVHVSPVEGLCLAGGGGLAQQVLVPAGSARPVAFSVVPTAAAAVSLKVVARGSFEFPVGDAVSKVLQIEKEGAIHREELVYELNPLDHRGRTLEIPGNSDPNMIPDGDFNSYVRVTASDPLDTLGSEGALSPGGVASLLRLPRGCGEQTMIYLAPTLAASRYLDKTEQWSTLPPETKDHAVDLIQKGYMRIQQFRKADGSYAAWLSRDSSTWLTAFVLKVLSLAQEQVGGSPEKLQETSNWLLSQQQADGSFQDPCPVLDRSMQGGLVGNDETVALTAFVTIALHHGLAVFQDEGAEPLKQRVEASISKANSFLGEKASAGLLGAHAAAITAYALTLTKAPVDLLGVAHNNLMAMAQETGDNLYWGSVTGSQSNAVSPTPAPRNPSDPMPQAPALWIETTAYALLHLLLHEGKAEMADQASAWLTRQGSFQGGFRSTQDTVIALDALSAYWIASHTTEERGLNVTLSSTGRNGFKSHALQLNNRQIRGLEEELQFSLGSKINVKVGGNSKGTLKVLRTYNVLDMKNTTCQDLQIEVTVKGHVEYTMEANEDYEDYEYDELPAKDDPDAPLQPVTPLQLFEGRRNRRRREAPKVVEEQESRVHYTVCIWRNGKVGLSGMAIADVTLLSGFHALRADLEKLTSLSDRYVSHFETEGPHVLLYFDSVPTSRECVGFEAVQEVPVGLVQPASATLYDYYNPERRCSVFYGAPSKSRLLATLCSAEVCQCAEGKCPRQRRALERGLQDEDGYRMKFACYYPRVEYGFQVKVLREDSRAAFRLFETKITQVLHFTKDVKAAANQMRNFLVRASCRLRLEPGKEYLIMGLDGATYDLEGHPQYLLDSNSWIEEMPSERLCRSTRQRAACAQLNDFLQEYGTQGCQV
inactive: [1] -0.117 | [2] -0.05 | [3] 0.024 | [4] 0.078 | [5] 0.12 | [6] -0.032 | [7] 0.002 | [8] -0.132 | [9] 0.072 | [10] 0.104

C9orf72 (UniProt Q96LT7)
inactive: [1] 0.095 | [2] 0.021 | [3] 0.02 | [4] -0.012 | [5] -0.068 | [6] -0.068 | [7] -0.086 | [8] -0.057 | [9] -0.205 | [10] 0.211

CSTF2 (UniProt P33240)
inactive: [1] 0.032 | [2] -0.002 | [3] -0.011 | [4] 0.017 | [5] 0.017 | [6] 0.051 | [7] -0.076 | [8] 0.023 | [9] 0.033 | [10] -0.061

CAMK2G isoform 6 (UniProt Q13555)
UniProt Q13555, sequence (Q13555 whole entry, looked up): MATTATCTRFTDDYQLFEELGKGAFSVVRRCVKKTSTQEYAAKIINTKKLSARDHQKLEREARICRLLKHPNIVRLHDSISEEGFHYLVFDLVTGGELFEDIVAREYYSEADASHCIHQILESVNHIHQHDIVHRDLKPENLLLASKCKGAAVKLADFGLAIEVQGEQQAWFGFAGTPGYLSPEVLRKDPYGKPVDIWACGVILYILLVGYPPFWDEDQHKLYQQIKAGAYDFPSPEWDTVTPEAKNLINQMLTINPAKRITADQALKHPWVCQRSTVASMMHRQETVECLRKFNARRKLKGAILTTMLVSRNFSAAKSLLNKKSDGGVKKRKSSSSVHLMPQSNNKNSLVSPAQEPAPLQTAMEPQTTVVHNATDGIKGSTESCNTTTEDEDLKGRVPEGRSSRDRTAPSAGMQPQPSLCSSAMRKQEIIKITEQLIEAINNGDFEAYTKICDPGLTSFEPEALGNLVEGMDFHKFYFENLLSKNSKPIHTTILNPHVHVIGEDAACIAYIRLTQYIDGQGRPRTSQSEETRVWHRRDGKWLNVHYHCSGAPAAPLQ
inactive: [1] -0.003 | [2] -0.096 | [3] -0.047 | [4] -0.098 | [5] 0.054 | [6] 0.009 | [7] 0.055 | [8] 0.08 | [9] -0.02 | [10] 0.015

CBR1 (UniProt P16152)
UniProt P16152, sequence (P16152 whole entry, looked up): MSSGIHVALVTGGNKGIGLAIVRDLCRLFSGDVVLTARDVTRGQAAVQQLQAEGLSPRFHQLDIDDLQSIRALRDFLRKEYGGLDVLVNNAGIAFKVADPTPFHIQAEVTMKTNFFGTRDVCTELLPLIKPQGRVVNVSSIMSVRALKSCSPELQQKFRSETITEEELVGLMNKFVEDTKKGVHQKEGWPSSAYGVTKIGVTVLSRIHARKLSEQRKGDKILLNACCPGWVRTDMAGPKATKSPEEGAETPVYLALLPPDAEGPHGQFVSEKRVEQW
inactive: [1] 0.011 | [2] 0.066 | [3] 0.115 | [4] 0.008 | [5] -0.009 | [6] 0.028 | [7] 0.186 | [8] -0.038 | [9] -0.027 | [10] 0.057

CAB39L (UniProt Q9H9S4)
inactive: [1] -0.026 | [2] -0.001 | [3] -0.088 | [4] 0.065 | [5] 0.042 | [6] 0.015 | [7] 0.007 | [8] -0.117 | [9] -0.068 | [10] -0.306

CDC42BPB (UniProt Q9Y5S2)
UniProt Q9Y5S2, sequence (Q9Y5S2 whole entry, looked up): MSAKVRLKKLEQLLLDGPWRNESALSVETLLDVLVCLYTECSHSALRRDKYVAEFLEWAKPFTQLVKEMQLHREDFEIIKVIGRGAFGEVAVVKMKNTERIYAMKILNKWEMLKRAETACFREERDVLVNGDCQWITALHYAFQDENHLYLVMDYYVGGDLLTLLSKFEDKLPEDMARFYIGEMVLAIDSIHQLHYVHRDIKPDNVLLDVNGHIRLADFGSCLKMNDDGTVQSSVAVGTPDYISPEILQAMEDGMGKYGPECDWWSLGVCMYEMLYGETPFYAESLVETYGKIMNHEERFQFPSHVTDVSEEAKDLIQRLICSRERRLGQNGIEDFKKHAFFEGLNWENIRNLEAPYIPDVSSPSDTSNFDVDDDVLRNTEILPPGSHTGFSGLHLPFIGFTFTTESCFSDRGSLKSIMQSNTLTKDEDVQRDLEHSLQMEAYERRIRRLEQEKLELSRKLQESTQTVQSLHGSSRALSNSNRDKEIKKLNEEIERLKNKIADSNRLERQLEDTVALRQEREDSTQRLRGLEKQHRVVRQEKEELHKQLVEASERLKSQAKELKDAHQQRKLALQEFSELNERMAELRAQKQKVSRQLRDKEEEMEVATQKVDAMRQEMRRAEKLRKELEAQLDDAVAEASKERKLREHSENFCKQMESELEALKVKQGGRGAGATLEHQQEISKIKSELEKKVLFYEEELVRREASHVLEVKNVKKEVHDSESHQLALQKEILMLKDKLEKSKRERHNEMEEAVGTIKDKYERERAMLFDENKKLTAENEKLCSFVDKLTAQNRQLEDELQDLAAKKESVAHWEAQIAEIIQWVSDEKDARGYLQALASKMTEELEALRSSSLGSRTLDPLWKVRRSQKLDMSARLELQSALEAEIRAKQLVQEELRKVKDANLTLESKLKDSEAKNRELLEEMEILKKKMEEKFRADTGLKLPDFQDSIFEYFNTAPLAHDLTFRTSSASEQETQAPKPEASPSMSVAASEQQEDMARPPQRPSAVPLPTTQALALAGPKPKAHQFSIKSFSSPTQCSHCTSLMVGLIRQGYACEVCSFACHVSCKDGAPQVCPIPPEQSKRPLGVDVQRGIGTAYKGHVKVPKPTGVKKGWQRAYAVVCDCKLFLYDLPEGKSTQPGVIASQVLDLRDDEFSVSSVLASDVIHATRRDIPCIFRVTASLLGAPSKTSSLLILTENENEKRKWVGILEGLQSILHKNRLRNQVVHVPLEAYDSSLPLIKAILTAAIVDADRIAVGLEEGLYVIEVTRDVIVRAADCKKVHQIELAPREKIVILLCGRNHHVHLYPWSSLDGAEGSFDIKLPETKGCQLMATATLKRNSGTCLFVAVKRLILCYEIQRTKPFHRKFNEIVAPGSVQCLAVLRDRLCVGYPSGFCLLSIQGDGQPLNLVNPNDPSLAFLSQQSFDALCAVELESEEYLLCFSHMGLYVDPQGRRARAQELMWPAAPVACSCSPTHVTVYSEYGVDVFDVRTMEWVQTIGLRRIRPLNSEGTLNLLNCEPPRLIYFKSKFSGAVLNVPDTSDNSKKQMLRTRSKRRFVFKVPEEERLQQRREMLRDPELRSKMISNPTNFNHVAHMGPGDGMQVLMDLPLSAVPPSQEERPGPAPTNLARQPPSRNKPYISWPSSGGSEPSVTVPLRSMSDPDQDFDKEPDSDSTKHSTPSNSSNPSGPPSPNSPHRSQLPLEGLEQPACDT
inactive: [1] -0.005 | [2] 0.221 | [3] -0.071 | [4] 0.069 | [5] -0.047 | [6] 0.027 | [7] -0.024 | [8] 0.04 | [9] 0.017 | [10] -0.221

CNDP2 (UniProt Q96KP4)
inactive: [1] 0.035 | [2] -0.099 | [3] 0.058 | [4] 0.022 | [5] 0.091 | [6] -0.024 | [7] 0.064 | [8] 0.058 | [9] 0.023 | [10] 0.072

COPS4 (UniProt Q9BT78)
inactive: [1] -0.002 | [2] 0.061 | [3] 0.13 | [4] -0.004 | [5] 0.036 | [6] -0.006 | [7] 0.054 | [8] 0.024 | [9] -0.009 | [10] -0.002

CHCHD1 (UniProt Q96BP2)
inactive: [1] -0.034 | [2] -0.007 | [3] -0.048 | [4] 0.027 | [5] -0.135 | [6] -0.003 | [7] -0.057 | [8] 0.039 | [9] 0.022 | [10] -0.091

CLINT1 isoform 3 (UniProt Q14677)
inactive: [1] 0.016 | [2] -0.134 | [3] -0.097 | [4] -0.036 | [5] 0.026 | [6] 0.05 | [7] -0.03 | [8] -0.042 | [9] -0.044 | [10] 0.042
